Bioassay records deposited in PubChem BioAssay by National Center for Advancing Translational Sciences (NCATS).
An excerpt weighted towards active compounds, which were near 11% of everything screened.
CBFb-RUNX1 inh – CBF-beta/RUNX1 interaction disruption. Q01196+Q13951. AlphaScreen CBFb-His/RUNX1-biotin binding, biochemical. Potency, µM (top dose mostly 59.8 µM), inactives show at the highest dose activity, negative = inhibition, actives largely listed as inhibitors. 230,000 tested, under 10 active. AID 1477; further: % of control where 0% means no effect
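His-tagged CBF-beta and biotinylated RUNX1 (30 nM each) were premixed 20 min at room temperature, exposed to compound for 15 min, then given nickel-chelate and streptavidin AlphaScreen beads (50 ng each). After 90 min, AlphaScreen signal was read.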
HTT cytoprotect – protects HTT-Q103 PC12 cells, measured by ATP. PC12 HTT-Q103 induced, cytoprotection, ATP luminescence, 40 h. Potency, µM (titrated, usually from 56.4 µM), inactives show cytoprotection (ATP increase), actives largely listed as activators. actives 0.14% (n = 230,000). AID 1471; further: potency means the concentration at half of the fitted maximal effect; % of control where 0% means no effect; nearly all actives have a fitted effect of over 45% in size
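Compounds added alongside 100 nM tebufenozide, which induces toxic Q103 huntingtin exon 1-GFP in stable PC12 cells; surviving cells quantified by luminescent ATP measurement. Medium: phenol red-free DMEM, 5% equine and 5% calf serum.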
HttQ103 aggreg – inhibitors of mutant huntingtin aggregate formation in PC12 cells; actives 1.1% (n = 220,000); PC12 HttQ103-GFP aggregates, Acumen cytometry, 40 h; Potency, µM (top dose mostly 46.1 µM), inactives show top-dose activity change, negative = inhibition, usual class: inhibitors; further: potency means the concentration at half of the fitted maximal effect; on the % scale 0 is the no-effect control and ±100 the full control effect; nearly all actives have a fitted effect of over 60% in size
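Huntingtin Q103 exon 1–GFP aggregates in induced PC12 cells (100 nM tebufenozide) were quantified by cytometry from lysates, with compounds dosed in titration.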
ALDH1A1 inh – inhibitors of human aldehyde dehydrogenase 1A1; actives 7.3% (n = 220,000); P00352; AID 1030; Purified ALDH1A1, NADH fluorescence, propionaldehyde substrate; Potency, µM (highest dose often 75.3 µM), for inactives: at the top dose activity, negative = inhibition, actives largely listed as inhibitors; active means well fitted inhibition curve with a large enough effect, not every such curve was filed as active; inconclusive means small, poorly fitted or top-dose-only effect, or another doubt; inactive means no such curve, though single readings can be large or run the other way;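 further: potency means the concentration at half of the fitted maximal effect; plate controls were no enzyme wells and a reference inhibitor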
Target sequence (P00352 whole entry, looked up): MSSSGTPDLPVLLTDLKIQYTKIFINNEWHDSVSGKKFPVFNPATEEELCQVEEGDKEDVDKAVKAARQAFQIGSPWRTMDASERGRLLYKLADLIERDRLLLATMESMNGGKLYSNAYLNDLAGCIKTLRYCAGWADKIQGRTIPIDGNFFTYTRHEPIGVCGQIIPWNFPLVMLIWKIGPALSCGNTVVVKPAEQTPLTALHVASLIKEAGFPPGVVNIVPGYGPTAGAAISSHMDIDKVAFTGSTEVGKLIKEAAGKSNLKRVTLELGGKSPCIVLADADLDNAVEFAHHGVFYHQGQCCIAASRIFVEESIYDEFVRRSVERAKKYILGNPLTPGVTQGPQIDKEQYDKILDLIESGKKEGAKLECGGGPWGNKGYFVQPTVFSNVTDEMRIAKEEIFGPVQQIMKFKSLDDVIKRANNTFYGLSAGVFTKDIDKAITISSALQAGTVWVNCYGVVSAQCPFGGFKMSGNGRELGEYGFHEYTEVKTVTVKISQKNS
PNC assembly inh – blocks assembly of the perinucleolar compartment | activity change (PNC), negative = inhibition, % at 10 µM | actives 3.1% (n = 140,000) | PC3M PTB-GFP, PNC prevalence imaging, 16 h; active compounds read low | AID 2417;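 active means readout at or below -70, meaning at least 70% loss of cells showing the perinucleolar compartment, a nuclear body marking cancer cells; inconclusive means readout between -30 and a set limit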;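 further: plate controls were DMSO wells for no effect and camptothecin positive control wells for full effect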
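Compounds are pinned in duplicate onto adhered PC3M cells stably expressing GFP-tagged PTB and incubated 16 h at 37 C. Cells are then fixed, nuclei stained with Hoechst, and PNC-positive cells counted.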
HPGD block – inhibitors of human 15-hydroxyprostaglandin dehydrogenase (HPGD). P15428. purified HPGD, NADH fluorescence kinetic, PGE2 substrate. Potency, µM, inactives show top-dose activity change, negative = inhibition, most hits filed as inhibitors. actives 4.3% (n = 150,000). AID 894; active means well fitted inhibition curve with a large enough effect, not every such curve was filed as active; inconclusive means small, poorly fitted or top-dose-only effect, or another doubt; inactive means no such curve, though single readings can be large or run the other way; further: potency means the concentration at half of the fitted maximal effect; on the % scale 0 is the no-effect control and ±100 the full control effect
Target sequence (P15428 whole entry, looked up): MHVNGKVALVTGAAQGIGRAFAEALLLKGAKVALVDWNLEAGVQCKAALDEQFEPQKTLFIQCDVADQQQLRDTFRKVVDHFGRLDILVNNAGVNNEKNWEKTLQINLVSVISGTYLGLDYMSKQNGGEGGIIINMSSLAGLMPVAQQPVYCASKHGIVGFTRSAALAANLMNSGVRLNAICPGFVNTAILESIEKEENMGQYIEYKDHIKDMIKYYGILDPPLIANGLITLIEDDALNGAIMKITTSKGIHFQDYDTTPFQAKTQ
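20 nM HPGD preincubated 15 min at room temperature with compound in 50 mM Tris-HCl pH 8, 0.01% Tween 20. Started with 1 mM NAD+ and 30 uM prostaglandin E2; NADH fluorescence (360/450 nm) read 5 times over 30-s intervals, last minus first.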
Active calls of the source: *; ? = inconclusive; · = no result shown; ! = not confirmed by another sample; [ ] = remark or other dose. Unless noted, the call rests on the fitted dose curve; in most records, active means well fitted curve in the direction sought with a large enough effect; inconclusive means small, poorly fitted or top-dose-only effect, or another doubt; inactive means no such curve, though single readings can be large; an effect the other way counts as inactive or inconclusive.

SMILES	CBFb-RUNX1 inh	HTT cytoprotect	HttQ103 aggreg	ALDH1A1 inh	PNC assembly inh	HPGD block
CN(C)c1ccc(/C=C2\C(=O)NC(=O)N(Cc3ccc(F)cc3)C2=O)cc1	6.4%	17.6%[10 µM]	29.0%[9.22 µM]	·	·	·
CC/C=C\C[C@@H](/C=C/C=C\C/C=C\C/C=C\CCCC(=O)O)OO	-9.4%	-21.3%	·	-2.4%	·	0.0%
CCCOC(=O)[C@@H]1[C@@H](C(=O)O)[C@H]2CC[C@@H]1O2	·	-14.6%[10 µM]	·	-3.5%[13.5 µM]	·	-1.0%
COc1ccc2c(c1)c(CCN1CCOCC1)c(C)n2C(=O)c1cccc(Cl)c1Cl	-23.6%	-221.0%	·	-9.8%	·	28.2µM*
COc1ccccc1N1C(=O)NC(=O)/C(=C/c2ccc3c(c2)Cc2ccccc2-3)C1=O	4.2%	-4.7%[10 µM]	4.4%	?	13.8	?
C[n+]1c(/C=C\c2ccc(O)c3ncccc23)[se]c2ccccc21	·	-30.5%[10 µM]	·	-7.4%[13.5 µM]	·	-11.2%
FC(F)(F)c1nc2ccc(SSc3ccc4nc(C(F)(F)F)[nH]c4c3)cc2[nH]1	·	-7.0%[10 µM]	·	2.24µM*	·	3.98µM*
C=CC=O	-6.7%[21.7 µM]	-3.3%	·	0.0224µM*	·	-6.8%
O=C1C=CC(=O)C=C1	15.9%	-33.7%	·	?	·	-23.2%
Cc1ccc(/C=C2/C(=O)NC(=O)N(CC3CCCO3)C2=O)s1 (configuration not stated)	-0.3%	·	18.5%	10µM*	-3.4	14.1µM*
Cc1ccc(N2C(=O)NC(=O)/C(=C/c3ccc(OC(=O)c4cccs4)cc3)C2=O)cc1	2.8%	-7.0%	-1.8%	?	56.9	28.2µM*
CCCCC/C=C\C/C=C\C/C=C\C/C=C\CCCC(=O)NCCO	-4.2%	25.9%	·	10µM*!	·	-10.9%
CN(C)CCCCCCN(C)C	3.6%[21.7 µM]	22.0%	-10.2%	?	·	-8.1%
Nc1ccc(Cl)cc1N	?	?	·	8.91µM*	·	-18.2%
CC(C)(C)n1cccc1/C=C1\C(=O)NC(=O)N(c2ccccc2)C1=O	1.1%	-17.4%[0.074 µM]	1.3%	1.41µM*	-9.7	1.6%
CN1C(=O)C(Cc2ccsc2)C(=O)N(C)C1=O	4.3%	-15.8%[10 µM]	-18.8%	12.6µM*	0.8	-14.9%
CCOc1cncc(/C=C/CCNC)c1	7.7%	·	·	·	·	·
CC(=O)CC(c1ccccc1)c1c(O)c2cccc(O)c2oc1=O (configuration not stated)	5.6%	·	·	·	·	·
O=C(c1ccncc1)N1CCC2(CC1)CN(Cc1ccccc1)C2	·	?	·	-1.1%	·	-3.5%
O=C1C=CC(=O)C(Cl)=C1	·	-6.0%	·	1.78µM*	·	1µM*
COc1cc2[nH]c(=O)n(-c3ccc(C)cc3)c(=O)c2cc1OC	3.2%	-15.3%	10.8%	?	-24.9	?
CN(C)[C@@H]1C(=O)C(C(N)=O)=C(O)[C@]2(O)C(=O)C3=C(O)c4c(O)cccc4[C@@](C)(O)[C@@H]3C[C@@H]12	·	-14.9%	·	·	·	·
Nc1cc(Cl)ccc1O	-7.3%[21.7 µM]	?	·	8.91µM*	·	10µM*
Cc1cccc(N2C(=O)NC(=O)C3(Cc4cc(C)ccc4N(C)C3)C2=O)c1 (configuration not stated)	1.4%	-19.4%	7.7%	8.91µM*	33.0	·
CN(C)c1ccc(/C=C2/C(=O)NC(=O)N(CCc3ccc(F)cc3)C2=O)cc1	8.5%	12.2%[10 µM]	16.0%	0.631µM*	-20.5	10µM*
SMILES	CBFb-RUNX1 inh	HTT cytoprotect	HttQ103 aggreg	ALDH1A1 inh	PNC assembly inh	HPGD block
Cc1cc(N2CCCCC2)ccc1C=C1C(=O)N(C)C(=S)N(C)C1=O	11.4%	8.4%[10 µM]	2.9%	31.6µM*	5.1	14.1µM*
O=[N+]([O-])/C=C/c1c(OCc2ccccc2)ccc2ccccc12	3.4%	-116.5%	?	-8.3%	24.7	15.8µM*
O=C(COc1ccc(Br)cc1)N1CCN(Cc2c[nH]c3ccccc23)CC1	-2.3%	-83.8%	13.0%[9.22 µM]	?	19.4	4.7%
COc1cc2cc(c1Cl)N(C)C(=O)C[C@H](OC(=O)C(C)C)[C@]1(C)O[C@@H]1[C@@H](C)[C@H]1C[C@](O)(NC(=O)O1)[C@@H](OC)/C=C\C=C(\C)C2	·	-90.3%[10 µM]	·	0.1%[13.5 µM]	·	-3.7%
O=C(Oc1ccccc1)N1CCC2(CCN(Cc3ccccc3)CC2)CC1	·	7.0%	·	?	·	-1.6%
O=C1NC(=O)N(CCc2ccc(F)cc2)C(=O)/C1=C\C=C\c1ccccc1	-7.8%	-24.7%	21.1%	1.58µM*	·	·
CCCCCCCCCCCCCCC[C@@H](O)[C@@H](N)COP(=O)(O)O	9.4%	-15.9%	·	3.4%	·	-8.9%
CC/C(=C(\c1ccccc1)c1ccc(OCCN(C)C)cc1)c1ccc(O)cc1	6.8%[21.7 µM]	-86.4%	·	?	·	-9.7%
O=C(Cc1ccccc1)Oc1cccc(N2C(=O)CCC2=O)c1	1.1%	-3.2%	-19.0%[9.22 µM]	-8.9%	-99.6*	-8.4%
Oc1cc2c(cc1O)[C@H]1c3ccccc3CNC1CC2 (some centres not stated)	-1.1%	·	·	?	·	6.31µM*
CC(=O)O[C@H]1CC[C@H]2[C@@H]3CCC4=C[C@@H](C5SCCS5)[C@H](OC(C)=O)C[C@]4(C)[C@H]3CC[C@@]12C	·	13.7%[10 µM]	·	-14.8%[13.5 µM]	·	-16.6%
CCC(=O)c1c(O)n(C2CCCCCC2)c(=O)[nH]c1=O	2.8%	-2.5%	16.0%[9.22 µM]	25.1µM*	9.6	-7.7%
C=C(C)c1ccccc1 (tested in a mixture with another compound)	·	-17.3%[10 µM]	·	1.3%[13.5 µM]	·	0.8%
CO[C@@H](C)[C@](O)(C(=O)OC1=CCN2CC[C@H](O)[C@H]12)C(C)C	·	-51.7%	·	·	·	·
COc1ccc(-n2c(=S)[nH]c3c(sc(=S)n3-c3ccccc3)c2=O)c(OC)c1	1.2%	-37.9%	0.7%	3.16µM*	·	·
Cc1ccc(OCC(=O)NCCN2CCN(C(=O)COc3ccc(C)cc3)CC2)cc1	2.5%	9.8%	-6.6%	?	-106.5*	-2.5%
Cc1cccc(N2C(=O)NC(=O)/C(=C\c3cccn3-c3ccc(Cl)cc3)C2=O)c1	-5.9%	-49.1%	?	-2.9%	82.2	?
CCC(C)N1C(=O)/C(=C\c2ccc(N3CCCCCC3)cc2)C(=O)NC1=S (configuration not stated)	-16.7%	8.3%[10 µM]	3.5%	0.126µM*	-11.6	20µM*
COc1cc2[nH]c(=S)n(-c3ccccc3)c(=O)c2cc1OC	-1.8%	-28.7%	-0.6%	1.58µM*	·	·
C[C@H]1O[C@@H](O[C@H]2[C@@H](O)C[C@H](O[C@H]3[C@@H](O)C[C@H](O[C@H]4CC[C@]5(C)C6CC[C@]7(C)[C@@H](C8=CC(=O)OC8)CC[C@]7(O)C6CC[C@@H]5C4)O[C@@H]3C)O[C@@H]2C)C[C@H](O)[C@@H]1O (some centres not stated)	17.7%[21.7 µM]	?	·	3.4%	·	-2.5%
CCCOCCN(C(=O)CCl)c1c(CC)cccc1CC	16.0%	·	·	·	·	·
CC(C)OCCCNC(=O)c1c(N)n(Cc2cccs2)c2nc3ccccc3nc12	?	-27.8%	28.2µM*	?	?	?
Nc1cc(Cl)ccc1Cl	9.9%[21.7 µM]	?	·	-3.2%	·	-1.3%
ClC(Cl)(Cl)C(Cl)(Cl)Cl	2.4%[21.7 µM]	23.9%	·	9.2%	·	-8.5%
